Results on eight compounds are retold here after PubChem BioAssay (NCI).

Test systems include HCT-15 colon; HT29 colon; SNB-75 CNS; SNB-19 CNS; U251 CNS; PC-3 prostate; SK-MEL-5 melanoma; UACC-62 melanoma; LOX IMVI melanoma; SK-MEL-28 melanoma; SK-MEL-2 melanoma; EKVX NSCLC; SN12C renal; UO-31 renal; TK-10 renal; ACHN renal; CAKI-1 renal; A498 renal; CCRF-CEM leukemia; MOLT-4 leukemia.
Common to all, as to test: NCI-60 one-dose screen, 48 h (100 = growth as untreated, 0 = no growth, -100 = all killed)
Holding throughout (conditions): 10 µM unless noted

The panel holds about 83,000 compounds, 20% with a hit somewhere; the sample as a whole holds those more often.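 Values shown are percent growth following 48 h exposure of cells in 96-well plates to a single concentration of compound; below 10 was considered active.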 A number with no mark means an inactive call. Active and inactive are the calls of the source.

For the compound `CCN1C(=O)N(CC)C2Nn3c(s/c(=C\c4ccc(OC)cc4)c3=O)=NC21` (stereo not drawn), the growth in the experiment on HCT-15 colon was 32.2%; in the experiment with HT29 colon it was 83.1%; in the experiment on SNB-75 CNS, 8.85% (active); in the experiment on SNB-19 CNS, 53.1%; in the experiment on U251 CNS, 39.3%; in the experiment on PC-3 prostate it was 44.1%. The growth with SK-MEL-5 melanoma was 47.6%; with UACC-62 melanoma, 34.1%; with LOX IMVI melanoma it was 53.6%; in the experiment on SK-MEL-28 melanoma, 62.8%; in the experiment with SK-MEL-2 melanoma, 51.9%; with EKVX NSCLC, 82.2%. The growth with SN12C renal is 62.6%; in the experiment with UO-31 renal, 48.6%; in the experiment on TK-10 renal, 11.2%; with ACHN renal, 42.7%; in the experiment on CAKI-1 renal it was 31.9%; in the experiment with A498 renal, -2.46% (active). The growth in the experiment on CCRF-CEM leukemia is 53.2%.
Take `Cc1ncc(C(=O)Nc2ccc(CN3CCN(C)CC3)c(C(F)(F)F)c2)cc1C#Cc1cnc(N)cc1C#N`: the growth is -65.2% (active) with HCT-15 colon; -86.2% (active) with HT29 colon; 37% in the experiment on SNB-75 CNS; 74.4% with SNB-19 CNS; -98.6% (active) in the experiment with U251 CNS; -55.6% (active) with PC-3 prostate. The growth in the experiment on SK-MEL-5 melanoma was -100% (active); in the experiment on UACC-62 melanoma it was -83.7% (active); in the experiment on LOX IMVI melanoma it was -99.9% (active); in the experiment on SK-MEL-28 melanoma it was -94.6% (active); in the experiment with SK-MEL-2 melanoma, -63.8% (active); in the experiment on EKVX NSCLC, 57.5%. Also, the growth in the experiment with SN12C renal was -5.62% (active); in the experiment with UO-31 renal it was -96.8% (active); with TK-10 renal, -54.7% (active); with ACHN renal it was -100% (active); with CAKI-1 renal, -88.2% (active); in the experiment on A498 renal it was -35.5% (active). Besides, the growth with CCRF-CEM leukemia was 13.6%.
With `O=C(NO)c1ccc(-n2nc(-c3ccccc3)c3ccccc32)cc1`, the growth in the experiment on HCT-15 colon is 18.5%; in the experiment with HT29 colon, 41.7%; with SNB-75 CNS, 12.1%; with SNB-19 CNS, 47.4%; in the experiment with U251 CNS, 34.4%; with PC-3 prostate it was 46.7%. Also, the growth in the experiment with SK-MEL-5 melanoma was 57.6%; with UACC-62 melanoma, 34.5%; in the experiment on LOX IMVI melanoma it was 24.8%; with SK-MEL-28 melanoma, 72.5%; in the experiment with SK-MEL-2 melanoma it was 90.9%; with EKVX NSCLC, 42.3%. Further, the growth was 32.9% in the experiment with SN12C renal; 34.6% in the experiment with UO-31 renal; 31.5% with TK-10 renal; 26.9% in the experiment with ACHN renal; 45.6% with CAKI-1 renal; 58.8% in the experiment with A498 renal. Further, the growth with CCRF-CEM leukemia was 12.9%; with MOLT-4 leukemia, 26.9%.
Consider `CCNc1nc2cc(Nc3ccnc4cc(Cl)ccc34)ccc2o1`, for which the growth in the experiment on HCT-15 colon is 40.9%; with HT29 colon it was 31.5%; in the experiment on SNB-75 CNS, 83.7%; in the experiment on SNB-19 CNS, 84.4%; with U251 CNS, 74.4%; in the experiment on PC-3 prostate it was 64.3%. Moreover, the growth in the experiment with SK-MEL-5 melanoma is 48.2%; in the experiment on UACC-62 melanoma, 70.9%; in the experiment on LOX IMVI melanoma it was 58.5%; in the experiment with SK-MEL-28 melanoma, 80.7%; in the experiment on SK-MEL-2 melanoma, 81.2%; with EKVX NSCLC, 86%. For the same compound, the growth with SN12C renal is 79.3%; in the experiment with UO-31 renal, 70.2%; with TK-10 renal, 81.9%; in the experiment on ACHN renal, 88.2%; with CAKI-1 renal, 71.9%; in the experiment on A498 renal, 47%. In addition, in the experiment on CCRF-CEM leukemia, the growth was 76.8%.
Turning to `O=C1C=CC(=O)N1c1cccc(Cl)c1`, the growth with HCT-15 colon is 101%; with HT29 colon, 85.9%; in the experiment with SNB-75 CNS, 115%; with SNB-19 CNS, 118%; with U251 CNS, 99.2%; in the experiment with PC-3 prostate it was 89.2%. Further, the growth in the experiment with SK-MEL-5 melanoma is 106%; in the experiment on UACC-62 melanoma it was 105%; in the experiment on LOX IMVI melanoma it was 102%; with SK-MEL-28 melanoma, 108%; with SK-MEL-2 melanoma, 116%; with EKVX NSCLC it was 108%. Moreover, the growth in the experiment with SN12C renal is 126%; in the experiment on UO-31 renal, 104%; in the experiment with TK-10 renal, 68.2%; in the experiment on ACHN renal, 98.4%; in the experiment on CAKI-1 renal it was 79.4%; in the experiment on A498 renal it was 94.6%. Also, the growth with CCRF-CEM leukemia is 55.4%.
On to `COc1cc(-c2cc(-c3ccc(N(C)C)cc3)nc(N3CCOCC3)c2C#N)cc(OC)c1OC`, for which the growth in the experiment with HCT-15 colon is 44.1%; with HT29 colon it was 12.1%; in the experiment on SNB-75 CNS it was 25.3%; in the experiment on SNB-19 CNS, 45%; in the experiment with U251 CNS it was 24.2%; in the experiment on PC-3 prostate it was 44.4%. In addition, the growth with SK-MEL-5 melanoma is 3.48% (active); in the experiment with UACC-62 melanoma, -39% (active); in the experiment with LOX IMVI melanoma, -58.6% (active); in the experiment on SK-MEL-28 melanoma it was 65.4%; in the experiment on SK-MEL-2 melanoma it was 34.5%; in the experiment on EKVX NSCLC, 51.2%. Besides, the growth was 53.4% in the experiment with SN12C renal; 54.8% with UO-31 renal; 38.4% in the experiment with TK-10 renal; 46.1% in the experiment with ACHN renal; 29.8% in the experiment on CAKI-1 renal; 75.5% with A498 renal. Also, the growth in the experiment on CCRF-CEM leukemia was 30.3%.
On to `NC(=S)N1N=C(c2ccccc2)CC1c1cn(-c2ccccc2)nc1-c1ccc(OCc2ccccc2)cc1` (stereo not drawn), for which the growth is 106% with HCT-15 colon; 95.9% with HT29 colon; 95.1% with SNB-75 CNS; 97.3% with SNB-19 CNS; 97% with U251 CNS; 89.2% in the experiment with PC-3 prostate. Further, the growth was 99.4% in the experiment with SK-MEL-5 melanoma; 86.3% in the experiment with UACC-62 melanoma; 99.3% with LOX IMVI melanoma; 112% in the experiment with SK-MEL-28 melanoma; 90.4% with SK-MEL-2 melanoma; 78.3% in the experiment on EKVX NSCLC. Further, the growth was 93.2% in the experiment on SN12C renal; 84.7% with UO-31 renal; 102% in the experiment on TK-10 renal; 100% with ACHN renal; 92.7% in the experiment on CAKI-1 renal; 94.5% with A498 renal. Further, the figures for the growth with CCRF-CEM leukemia and in the experiment with MOLT-4 leukemia were 103% and 98.7%, respectively.
In the case of `N#C/C(=C\c1cccc(C#N)c1)c1ccccc1`, the growth in the experiment on HCT-15 colon is 111%; in the experiment on HT29 colon, 96.6%; in the experiment with SNB-75 CNS, 88.9%; with SNB-19 CNS it was 109%; in the experiment with U251 CNS, 89.2%; with PC-3 prostate, 99.7%. In addition, the growth with SK-MEL-5 melanoma is 101%; with UACC-62 melanoma, 108%; in the experiment on LOX IMVI melanoma it was 98.9%; in the experiment with SK-MEL-28 melanoma, 115%; in the experiment with SK-MEL-2 melanoma it was 112%; in the experiment with EKVX NSCLC, 90.7%. The growth is 98.9% with SN12C renal; 93.3% with UO-31 renal; 91% in the experiment on TK-10 renal; 106% with ACHN renal; 96% in the experiment on CAKI-1 renal; 112% in the experiment on A498 renal.
